Assay results: PubChem BioAssay (NCATS)
Records with an inconclusive call do not appear. Calls of active or inactive are those of the source. The call rests on the fitted dose curve; in most records, active means well fitted cell-killing curve with a large enough effect; inconclusive means small, poorly fitted or top-dose-only effect, or effect the other way; inactive means no such curve, though single readings can be large or run the other way.

test: Quantitative High-Throughput drug screen in 47 multiple myeloma cell lines against the NCATS MIPE library collection: OPM1_PLB cell viability assay (AID 1918989); conditions: CellTiter-Glo, 48 h; series mostly up to 45.8 µM; viability (% of control): at the top concentration; further: nearly all actives have a fitted effect of over 40% in size;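 on viability (% of control): 100% = DMSO-only wells and 0% = media-only wells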
Procedure, shortened: (§1)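 qHTS format: cells plated (500/well), pin-dosed with MIPE 4.0 compounds, kept 48 h at 37 °C. Readout was CellTiter-Glo luminescence, median RLU.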
Potency means the concentration at half of the fitted maximal effect.

SMILES | viability (% of control) | Potency
CC(C)OC(=O)C1=CN(C(=O)c2ccc(F)c(F)c2)CC(C)(C)c2c1[nH]c1ccccc21 | 116% (inactive) | 
NC(=O)C1CCCc2c1[nH]c1ccc(Cl)cc21 (stereo not given) |  | 4.69 µM (active)
CCC(C)N(C)C(=O)c1cc2ccccc2c(-c2ccccc2Cl)n1 (stereo not given) | 125% (inactive) | 
OC[C@H](Cc1ccccc1)Nc1nc(Oc2ccc3c(c2)CCC3)nc2c1ncn2Cc1ccc(-c2ccccc2)cc1 |  | 11.8 µM (active)
COc1cc2c(cc1OC)CN(CCc1ccc(NC(=O)c3cccc4c(=O)c5cccc(OC)c5[nH]c34)cc1)CC2 |  | 16.6 µM (active)
O=C1CCc2cc(OCCCCc3nnnn3C3CCCCC3)ccc2N1 | 101% (inactive) | 
CCc1ccc(CCOc2ccc(CC3SC(=O)NC3=O)cc2)nc1 (stereo not given) | 127% (inactive) | 
CCCn1c(=O)c2[nH]c(C34CC5CC3C[C@@H](C5)C4)nc2n(CCC)c1=O | 147% (inactive) | 
Cc1ccccc1C(OCCN(C)C)c1ccccc1 (stereo not given) | 120% (inactive) | 
CCCc1nc2c(C)cc(-c3nc4ccccc4n3C)cc2n1Cc1ccc(-c2ccccc2C(=O)O)cc1 | 121% (inactive) | 
Cc1c(C)c2c(c(C)c1O)CCC(C)(COc1ccc(CC3SC(=O)NC3=O)cc1)O2 (stereo not given) | 149% (inactive) | 
O=S(=O)(N=Cc1c(O)ccc2ccccc12)c1cccs1 |  | 7.43 µM (active)
O=c1n(CCCN2CCN(c3cccc(Cl)c3)CC2)nc2ccccn12 | 124% (inactive) | 
CCc1cc(Nc2nccc(-c3c(-c4ccc(OC)c(C(=O)Nc5c(F)cccc5F)c4)nc4ccccn34)n2)c(OC)cc1N1CCC(N2CCN(S(C)(=O)=O)CC2)CC1 |  | 14.8 µM (active)
COc1ccc(-c2c(-c3ccc(O)cc3O)n[nH]c2C)cc1 |  | 30.3 µM (active)
c1ccc(-c2nn3c(c2-c2ccnc4cc(OCCN5CCOCC5)ccc24)CCC3)nc1 | 109% (inactive) | 
COCC(=O)NCC=Cc1ccc2ncnc(Nc3ccc(Oc4ccc(C)nc4)c(C)c3)c2c1 |  | 18.7 µM (active)
OC(CN1CCC(Cc2ccc(F)cc2)CC1)c1ccc(Cl)cc1 (stereo not given) | 112% (inactive) | 
Nc1cccc(S(=O)(=O)N2CCCN(S(=O)(=O)c3ccc4c(c3)OCCO4)CC2)c1 | 111% (inactive) | 

test: Quantitative High-Throughput drug screen in 47 multiple myeloma cell lines against the NCATS MIPE library collection: SKMM1_PLB cell viability assay (AID 1919863); conditions: SKMM1 myeloma viability, CellTiter-Glo ATP, 48 h; viability: stronger effect = lower value; further: nearly all actives have a fitted effect of over 35% in size
Procedure, shortened: as §1

SMILES | viability | Potency
CCN(CC)CCCC(C)Nc1ccnc2cc(Cl)ccc12 (stereo not given) | 95.1% (inactive) | 
COc1nc(-c2ccc3c(c2)OCO3)n(-c2ccc(NC(=O)CSc3ccccc3)cc2)n1 | 123% (inactive) | 
CCCC(CCC)C(=O)O | 126% (inactive) | 
NC(=O)c1cnccn1 | 112% (inactive) | 
Cc1ccccc1C(C(=O)NC1CCCC1)N(C(=O)Cn1cnc2ccccc21)c1cccc(F)c1 (stereo not given) |  | 10.5 µM (active)
O=C(C=Cc1ccc(/C=C/C(=O)Nc2ccc(C3=NCCN3)cc2)cc1)Nc1ccc(C2=NCCN2)cc1 | 118% (inactive) | 

test: Quantitative High-Throughput drug screen in 47 multiple myeloma cell lines against the NCATS MIPE library collection: U266_ATCC cell viability assay (AID 1919864); conditions: U266 myeloma viability, CellTiter-Glo ATP luminescence, 48 h; series mostly up to 45.8 µM; viability (% of DMSO control): at the top concentration; further: nearly all actives have a fitted effect of over 35% in size;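 on viability (% of DMSO control): 0% = media-only wells without cells and 100% = DMSO-only wells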
Procedure, shortened: as §1

SMILES | viability (% of DMSO control) | Potency
CC(C)NCC(O)COc1ccc(COCCOC(C)C)cc1 (stereo not given) | 134% (inactive) | 
COc1cc2c(cc1OC)CN(CCc1ccc(NC(=O)c3cccc4c(=O)c5cccc(OC)c5[nH]c34)cc1)CC2 |  | 9.35 µM (active)
CC1(C)Cc2c(-c3ccccc3)c(-c3ccc(Cl)cc3)c(CC(=O)O)n2C1 |  | 18.7 µM (active)
COc1nc(-c2ccc3c(c2)OCO3)n(-c2ccc(NC(=O)CSc3ccccc3)cc2)n1 |  | 5.26 µM (active)
O=C1CCc2cc(OCCCCc3nnnn3C3CCCCC3)ccc2N1 | 120% (inactive) | 
CCc1ccc(CCOc2ccc(CC3SC(=O)NC3=O)cc2)nc1 (stereo not given) | 134% (inactive) | 
NC(N)=NC(=O)c1nc(Cl)c(N)nc1N | 119% (inactive) | 
CCCn1c(=O)c2[nH]c(C34CC5CC3C[C@@H](C5)C4)nc2n(CCC)c1=O | 118% (inactive) | 
Cc1ccccc1C(OCCN(C)C)c1ccccc1 (stereo not given) | 107% (inactive) | 
Cc1c(C)c2c(c(C)c1O)CCC(C)(COc1ccc(CC3SC(=O)NC3=O)cc1)O2 (stereo not given) | 120% (inactive) | 
COc1ccc(-c2c(-c3ccc(O)cc3O)n[nH]c2C)cc1 | 101% [at 92.2 µM] (inactive) | 
COc1cc(Nc2ncc3c(n2)-c2ccc(Cl)cc2C(c2c(F)cccc2OC)=NC3)ccc1C(=O)O | 103% (inactive) | 
COCCNCCCn1c(C(=O)CF)c(-c2ccc(C)cc2)c2c(N)ncnc21 | 112% (inactive) | 
Cn1c(=O)c(F)c(Nc2ccc(I)cc2F)c2c(=O)n(C[C@@H](O)CO)cnc21 |  | 9.35 µM (active)
Cc1ccccc1C(C(=O)NC1CCCC1)N(C(=O)Cn1cnc2ccccc21)c1cccc(F)c1 (stereo not given) |  | 23.5 µM (active)

test: Quantitative High-Throughput drug screen in 47 multiple myeloma cell lines against the NCATS MIPE library collection: XG6_PLB cell viability assay (AID 1919865); conditions: XG6 myeloma viability, CellTiter-Glo ATP luminescence, 48 h; series mostly up to 45.8 µM; viability (% of control): at the top concentration; further: nearly all actives have a fitted effect of over 40% in size;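 on viability (% of control): 100% = DMSO-only wells and 0% = media-only wells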
Procedure, shortened: as §1

SMILES | viability (% of control) | Potency
CC(C)OC(=O)C1=CN(C(=O)c2ccc(F)c(F)c2)CC(C)(C)c2c1[nH]c1ccccc21 | 101% (inactive) | 
NC(=O)C1CCCc2c1[nH]c1ccc(Cl)cc21 (stereo not given) |  | 20.9 µM (active)
CCC(C)N(C)C(=O)c1cc2ccccc2c(-c2ccccc2Cl)n1 (stereo not given) |  | 8.33 µM (active)
CCN(CC)CCCC(C)Nc1ccnc2cc(Cl)ccc12 (stereo not given) |  | 10.5 µM (active)
Cc1cnc(Nc2ccc(OCCN3CCCC3)cc2)nc1Nc1cccc(S(=O)(=O)NC(C)(C)C)c1 | 101% (inactive) | 
CC(C)NCC(O)COc1ccc(COCCOC(C)C)cc1 (stereo not given) | 107% (inactive) | 
CC1(C)Cc2c(-c3ccccc3)c(-c3ccc(Cl)cc3)c(CC(=O)O)n2C1 |  | 18.7 µM (active)
COc1nc(-c2ccc3c(c2)OCO3)n(-c2ccc(NC(=O)CSc3ccccc3)cc2)n1 | 109% (inactive) | 
Cc1cccc(-c2[nH]c(C(C)(C)C)nc2-c2ccc3nccnc3c2)n1 |  | 3.32 µM (active)
NC(N)=NC(=O)c1nc(Cl)c(N)nc1N |  | 7.43 µM (active)
CCCC(CCC)C(=O)O |  | 26.4 µM (active)
Nc1ccc(S(=O)(=O)Nc2ccnn2-c2ccccc2)cc1 | 108% (inactive) | 
CCCc1nc2c(C)cc(-c3nc4ccccc4n3C)cc2n1Cc1ccc(-c2ccccc2C(=O)O)cc1 |  | 23.5 µM (active)
O=S(=O)(N=Cc1c(O)ccc2ccccc12)c1cccs1 |  | 0.0935 µM (active)
c1ccc(-c2nn3c(c2-c2ccnc4cc(OCCN5CCOCC5)ccc24)CCC3)nc1 | 100% (inactive) | 
Cc1n[nH]c(C)c1Cc1sc2c(c1C(=O)N1C[C@H](O)CO1)c(=O)n(C)c(=O)n2CC(C)C | 103% (inactive) | 
COCC(=O)NCC=Cc1ccc2ncnc(Nc3ccc(Oc4ccc(C)nc4)c(C)c3)c2c1 |  | 16.6 µM (active)
OC(CN1CCC(Cc2ccc(F)cc2)CC1)c1ccc(Cl)cc1 (stereo not given) | 96.9% (inactive) | 
Cc1ccccc1C(C(=O)NC1CCCC1)N(C(=O)Cn1cnc2ccccc21)c1cccc(F)c1 (stereo not given) | 83.3% (inactive) | 
O=C(C=Cc1ccc(/C=C/C(=O)Nc2ccc(C3=NCCN3)cc2)cc1)Nc1ccc(C2=NCCN2)cc1 | 108% (inactive) | 
